Measured values taken from PubChem BioAssay AID1159580 (chemical genetic matrix, 2015).
The whole screen tested about 5,500 compounds, of which about 2,000 (36%) were called active. Inconclusive results (about 18%) are left out. Cut-off read from the data, not from the text of the source: active = normalized growth mostly below about 0.91 (no sharp cut-off); inconclusive = no clear call, values can overlap the other calls; inactive = mostly above about 0.92. This is one part of the list.

Experiment: chemical genetic growth profiling, strain panel (AID 1159580);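 note: tested at 20 µM; growth read once vehicle control cultures reached saturation at 30 °C; 1 = growth at the plate median or of vehicle wells; lower values mean less growth of the strain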
Details: growth OD

Measured: normalized growth

COc1ccc(CC2c3cc(OC)c(OC)cc3CCN2C)cc1OC (stereo unspecified)
inactive: S. cerevisiae deletion strains, locus YAL013W, strain DEP1, active compounds read low 0.984 | S. cerevisiae deletion strains, locus YBR021W, strain FUR4, active compounds read low 1.05 | S. cerevisiae deletion strains, locus YBR229C, strain ROT2, active compounds read low 0.969 | S. cerevisiae deletion strains, locus YCL029C, strain bik1, active compounds read low 0.988 | S. cerevisiae deletion strains, locus YDL035C, strain GPR1, active compounds read low 0.997 | S. cerevisiae deletion strains, locus YDL074C, strain BRE1, active compounds read low 0.964 | S. cerevisiae deletion strains, locus YDL101C, strain DUN1, active compounds read low 0.961 | S. cerevisiae deletion strains, locus YDL134C, strain PPH21, active compounds read low 0.981 | S. cerevisiae deletion strains, locus YDL185W, strain tfp1, active compounds read low 0.951 | S. cerevisiae deletion strains, locus YDL192W, strain arf1, active compounds read low 0.994 | S. cerevisiae deletion strains, locus YDR101C, strain arx1, active compounds read low 1.01 | S. cerevisiae deletion strains, locus YDR150W, strain NUM1, active compounds read low 0.974 | S. cerevisiae deletion strains, locus YDR162C, strain NBP2, active compounds read low 0.941 | S. cerevisiae deletion strains, locus YDR318W, strain mcm21, active compounds read low 1.02 | S. cerevisiae deletion strains, locus YDR388W, active compounds read low 0.992 | S. cerevisiae deletion strains, locus YDR502C, strain sam2, active compounds read low 0.974 | S. cerevisiae deletion strains, locus YEL061C, strain CIN8, active compounds read low 0.988 | S. cerevisiae deletion strains, locus YER110C, active compounds read low 0.987 | S. cerevisiae deletion strains, locus YER155C, strain BEM2, active compounds read low 1 | S. cerevisiae deletion strains, locus YER167W, strain BCK2, active compounds read low 0.997 | S. cerevisiae deletion strains, locus YGL078C, strain dbp3, active compounds read low 0.976 | S. cerevisiae deletion strains, locus YGL086W, strain mad1, active compounds read low 1.01 | S. cerevisiae deletion strains, locus YGL248W, strain PDE1, active compounds read low 0.978 | S. cerevisiae deletion strains, locus YGR078C, strain PAC10, active compounds read low 0.967 | S. cerevisiae deletion strains, locus YGR135W, strain pre9, active compounds read low 0.957 | S. cerevisiae deletion strains, locus YGR229C, strain SMI1, active compounds read low 0.997 | S. cerevisiae deletion strains, locus YGR252W, strain gcn5, active compounds read low 1.08 | S. cerevisiae deletion strains, locus YHR030C, strain SLT2, active compounds read low 1 | S. cerevisiae deletion strains, locus YHR079C, strain IRE1 (second series), active compounds read low 0.99 | S. cerevisiae deletion strains, locus YHR094C, strain hxt1, active compounds read low 0.988 | S. cerevisiae deletion strains, locus YHR129C, strain ARP1, active compounds read low 0.987 | S. cerevisiae deletion strains, locus YHR200W, strain rpn10, active compounds read low 0.982 | S. cerevisiae deletion strains, locus YIL066C, strain RNR3, active compounds read low 0.971 | S. cerevisiae deletion strains, locus YIL073C, strain SPO22, active compounds read low 1.02 | S. cerevisiae deletion strains, locus YIL125W, strain kgd1, active compounds read low 0.983 | S. cerevisiae deletion strains, locus YIR030C, strain dcg1, active compounds read low 0.979 | S. cerevisiae deletion strains, locus YJL095W, strain BCK1, active compounds read low 0.985 | S. cerevisiae deletion strains, locus YJL134W, strain LCB3, active compounds read low 0.993 | S. cerevisiae deletion strains, locus YJL168C, strain set2, active compounds read low 0.98 | S. cerevisiae deletion strains, locus YJL187C, strain SWE1 (second series), active compounds read low 0.959 | S. cerevisiae deletion strains, locus YJR043C, strain POL32, active compounds read low 1.03 | S. cerevisiae deletion strains, locus YJR075W, strain HOC1, active compounds read low 0.926 | S. cerevisiae deletion strains, locus YKL009W, strain mrt4, active compounds read low 0.995 | S. cerevisiae deletion strains, locus YKL068W, active compounds read low 0.99 | S. cerevisiae deletion strains, locus YKL085W, strain MDH1 (second series), active compounds read low 0.97 | S. cerevisiae deletion strains, locus YKL085W, strain MDH1, active compounds read low 0.97 | S. cerevisiae deletion strains, locus YKL190W, strain CNB1, active compounds read low 0.978 | S. cerevisiae deletion strains, locus YKR001C, strain vps1, active compounds read low 1 | S. cerevisiae deletion strains, locus YLR039C, strain RIC1, active compounds read low 0.959 | S. cerevisiae deletion strains, locus YLR058C, strain SHM2, active compounds read low 0.973 | S. cerevisiae deletion strains, locus YLR102C, strain apc9, active compounds read low 0.978 | S. cerevisiae deletion strains, locus YLR262C, strain YPT6, active compounds read low 0.951 | S. cerevisiae deletion strains, locus YLR268W, strain sec22, active compounds read low 0.953 | S. cerevisiae deletion strains, locus YLR330W, strain CHS5, active compounds read low 0.998 | S. cerevisiae deletion strains, locus YLR342W, strain FKS1 (second series), active compounds read low 1.05 | S. cerevisiae deletion strains, locus YLR371W, strain rom2, active compounds read low 0.993 | S. cerevisiae deletion strains, locus YLR418C, strain cdc73, active compounds read low 0.955 | S. cerevisiae deletion strains, locus YML016C, strain PPZ1, active compounds read low 0.988 | S. cerevisiae deletion strains, locus YML032C, strain rad52, active compounds read low 1 | S. cerevisiae deletion strains, locus YML124C, strain tub3, active compounds read low 0.993 | S. cerevisiae deletion strains, locus YMR078C, strain ctf18, active compounds read low 0.989 | S. cerevisiae deletion strains, locus YMR223W, strain ubp8, active compounds read low 0.948 | S. cerevisiae deletion strains, locus YMR263W, strain SAP30, active compounds read low 0.96 | S. cerevisiae deletion strains, locus YMR307W, strain GAS1, active compounds read low 1.1 | S. cerevisiae deletion strains, locus YNL067W, strain RPL9B, active compounds read low 0.959 | S. cerevisiae deletion strains, locus YNL128W, strain TEP1, active compounds read low 0.945 | S. cerevisiae deletion strains, locus YNL153C, strain GIM3, active compounds read low 0.947 | S. cerevisiae deletion strains, locus YNL233W, strain BNI4, active compounds read low 0.979 | S. cerevisiae deletion strains, locus YNL250W, strain rad50, active compounds read low 0.97 | S. cerevisiae deletion strains, locus YNL271C, strain bni1, active compounds read low 0.987 | S. cerevisiae deletion strains, locus YNL298W, strain CLA4, active compounds read low 0.978 | S. cerevisiae deletion strains, locus YNL307C, strain MCK1, active compounds read low 0.998 | S. cerevisiae deletion strains, locus YNL322C, strain KRE1, active compounds read low 0.982 | S. cerevisiae deletion strains, locus YNR052C, strain pop2, active compounds read low 0.991 | S. cerevisiae deletion strains, locus YOL006C, strain TOP1, active compounds read low 0.936 | S. cerevisiae deletion strains, locus YOL012C, strain htz1 0.876 | S. cerevisiae deletion strains, locus YOL147C, strain pex11, active compounds read low 0.991 | S. cerevisiae deletion strains, locus YOR061W, strain CKA2, active compounds read low 0.964 | S. cerevisiae deletion strains, locus YOR069W, strain VPS5, active compounds read low 0.994 | S. cerevisiae deletion strains, locus YOR136W, strain idh2, active compounds read low 0.994 | S. cerevisiae deletion strains, locus YOR144C, strain elg1, active compounds read low 0.993 | S. cerevisiae deletion strains, locus YOR184W, strain ser1, active compounds read low 1.03 | S. cerevisiae deletion strains, locus YOR316C, strain cot1, active compounds read low 0.975 | S. cerevisiae deletion strains, locus YPL055C, strain LGE1, active compounds read low 0.935 | S. cerevisiae deletion strains, locus YPL241C, strain CIN2, active compounds read low 0.99 | S. cerevisiae deletion strains, locus YPR119W, strain clb2, active compounds read low 0.995 | S. cerevisiae deletion strains, locus YPR141C, strain kar3, active compounds read low 0.968 | S. cerevisiae deletion strains, locus YPR163C, strain tif3, active compounds read low 0.984 | S. cerevisiae deletion strains, locus YPR167C, strain met16, active compounds read low 0.979 | S. cerevisiae deletion strains, strain wtn01, active compounds read low 0.934 | S. cerevisiae strains, strain wild type, active compounds read low 0.987
